Consider 34 compounds from PubChem BioAssay AID590 (National Center for Advancing Translational Sciences (NCATS), 2007).

About 6,500 (11%) of roughly 59,000 compounds were called active. About 15% were inconclusive and are not listed. No stated cut-off is given here; in the data, active means max dye-equivalent concentration above about 10 nM; inconclusive means mostly about 1.1 nM to 9.6 nM; inactive means weaker than that. The sample as a whole holds a higher share of actives than the screen did.

The experiment is described as follows: qHTS Assay for Spectroscopic Profiling in A350 Spectral Region. The following applies: Compound autofluorescence, 340/450 nm, Alexa 350 dye-equivalents; stronger effect = higher value. (In general: Quantitative high-throughput screening tests each substance at several concentrations.)
Consider `CCOc1ccc(C(C)C)cc1S(=O)(=O)n1nc(C)cc1C`, for which the max dye-equivalent concentration entry was “inactive”.
For the compound `COC(=O)Cc1cc(=O)n(-c2nc3ccccc3s2)[nH]1`, the max dye-equivalent concentration result is “inactive”.
Consider `COc1ccc(OC)c(N=Cc2c(O)[nH]c3ccccc23)c1`, for which the max dye-equivalent concentration was 64 nM (active).
`COc1cc(OC)cc(-c2nc3nc(C)c(CCC(=O)NCc4ccco4)c(C)n3n2)c1`: the max dye-equivalent concentration result was “inactive”.
On to `Cc1ccc(NC(=O)N2CCC(C(=O)NCc3ccc(F)cc3)CC2)cc1`, for which the max dye-equivalent concentration entry is “inactive”.
As to `CC(N)=NCc1cccc(CN)c1`, the max dye-equivalent concentration entry is “inactive”.
With `CCOC(=O)c1c(C)n(C)c2ccc(OC)c(NC(=O)CN3CCC4(CC3)OCCO4)c12` the entry was “inactive”; with `O=c1oc2c(CN3CCCCC3)c(O)ccc2c2c1CCCCC2`, 13000 nM (active); with `Cc1noc(C)c1C(=O)Nc1ccccn1`, “inactive”.
As to `CCn1cc(C(=O)NCc2ccc(OC)cc2OC)c(=O)c2ccc(C)nc21`, the max dye-equivalent concentration result is “inactive”.
With `O=C(CSc1nnc(-c2ccncc2)n1C1CCCCC1)Nc1ccccc1` the entry was “inactive”; with `Cc1nc(N2CCCC2C(=O)O)c2oc3ccccc3c2n1` (centres undefined), “inactive”; with `CCCn1c(O)c(CN2CCCC(C)C2)c(C)c(C#N)c1=O` (centres undefined), 19 nM (active).
In the case of `Cc1cc2ccccc2n2c(SCC(=O)N3CCN(C(=O)c4ccco4)CC3)nnc12` it was “inactive”; in that of `Cc1ccc2nc(NC3=NCN(CCc4ccccc4)CN3)nc(C)c2c1`, “inactive”; in that of `COc1ccc(C(=O)CSc2nccc(=O)[nH]2)cc1`, “inactive”.
Turning to `CC(C)Cn1c(CCC(=O)O)ccc1-c1cccs1`, the max dye-equivalent concentration is 410 nM (active).
Regarding `Cc1ccc2nc(CC(=O)c3ccc4ccccc4c3)c(=O)[nH]c2c1`, the max dye-equivalent concentration entry was “inactive”.
Regarding `COc1ccccc1Nc1ncc(C(C)=O)c(C)n1`, the max dye-equivalent concentration result is “inactive”.
For `COCCNc1ncnc2ccc(-c3cccnc3)cc12`, the max dye-equivalent concentration entry is “inactive”.
Consider `CC1CCc2c(sc(NC(=O)c3ccc(Cn4cc(Br)cn4)o3)c2C(N)=O)C1` (centres undefined), for which the max dye-equivalent concentration is 110 nM (active).
For the compound `O=C(NCc1ccco1)c1cnn2c(C(F)(F)F)cc(-c3ccco3)nc12`, the max dye-equivalent concentration was 300 nM (active).
With `Cc1nn(-c2ccccc2)c(C)c1C(=O)OCC(=O)NC(=O)NC1CCCCC1`, the max dye-equivalent concentration entry was “inactive”.
`O=c1[nH]c(=O)n(Cc2ccco2)c2c1C(C(F)(F)F)(C(F)(F)F)N=C(c1ccco1)N2`: the max dye-equivalent concentration was 18 nM (active).
For the compound `c1ccc2[nH]c(NCCN3CCOCC3)nc2c1`, the max dye-equivalent concentration result was “inactive”.
For `Cc1ccnc(NC(=O)c2ccc(NC(=O)c3ccco3)cc2)c1`, the max dye-equivalent concentration result was “inactive”.
Consider `CC(=O)/C(=N\N=C(N)N)c1ccccc1`, for which the max dye-equivalent concentration result is “inactive”.
Turning to `CN1CCN(CC(O)COCc2ccc3c(c2)OCO3)CC1` (centres undefined), the max dye-equivalent concentration result is “inactive”.
In the case of `COC(=O)c1cc(Cl)c(NC(=O)c2ccco2)cc1OC` it was “inactive”; in that of `O=C(O)c1ccc(-n2cccc2)cc1O`, “inactive”.
With `CCOC(=O)CCc1c(C)c2ccc(OCc3nn[nH]n3)c(C)c2oc1=O` the figure was 30 nM (active); with `COc1ccc(C2C(C(=O)N3CCN(c4ccc(OC)cc4)CC3)c3ccccc3C(=O)N2C)cc1` (centres undefined), “inactive”.
With `CN(C)C(=O)/N=N\C(=O)N(C)C`, the max dye-equivalent concentration result is “inactive”.
In the case of `Cc1ccc(NC(=O)CN2CCC3(O)CCCCC3C2c2ccc3c(c2)OCO3)c(C)c1` (centres undefined) it was “inactive”.
